Screening results (PubChem)
ClpP mod: qHTS Assay for Activators of ClpP | ATP-dependent Clp protease proteolytic subunit (Bacillus subtilis (strain 168)), P80244 | purified B. subtilis ClpP, FRET peptide cleavage, 20 min | Potency, µM (doses to about 57.5 µM), for the others: top-dose activity change, negative = active | actives 1.9% (n = 340,000); active = well fitted falling curve with a large enough effect; inconclusive = small, poorly fitted or top-dose-only effect; inactive = no such curve, though single readings can be large or run the other way; also: the source files actives as falling curves though it sought activators and does not explain the sign; nearly all actives have a fitted effect of over 65% in size
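Buffer: 100 mM Tris/HCl pH8, 100 mM KCl, 0.05% low protease BSA, 2.5% glycerol, 0.01% Tween-20. ClpP 10 microg/mL final; 20 min RT; delta FRET normalized to ADEP and DMSO controls.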
DT40 TDP1 no CPT: qHTS for Inhibitors of human tyrosyl-DNA phosphodiesterase 1 (TDP1): qHTS in cells in absence of CPT | DT40 Tdp1-/- hTDP1 cells, no CPT, ATP luminescence, 48 h | actives 15% (n = 420,000) | AID 686978, 2013 | Potency, µM (highest dose often 46.2 µM), without a hit: top-dose activity change, negative = growth inhibition, hits mostly inhibitors; also: % is scaled to controls: 0 for no effect and ±100 for the full control effect; nearly all actives have a fitted effect of over 55% in size
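Stably hTDP1-transfected Tdp1-null chicken DT40 cells were treated with library compounds minus camptothecin and grown for at least 48 hr at 37 °C, after which cellular ATP was quantified by luminescence.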
TDP1 block: blocks human tyrosyl-DNA phosphodiesterase 1; recombinant TDP1, AlphaScreen DNA substrate cleavage; Potency, µM (series often up to 130 µM), inactives show at the highest dose activity change, negative = inhibition, usual class: inhibitors; actives 0.28% (n = 350,000); AID 485290; also: % is scaled to controls: 0 for no effect and ±100 for the full control effect; nearly all actives have a fitted effect of over 40% in size
Target sequence (Q9NUW8 whole entry, looked up): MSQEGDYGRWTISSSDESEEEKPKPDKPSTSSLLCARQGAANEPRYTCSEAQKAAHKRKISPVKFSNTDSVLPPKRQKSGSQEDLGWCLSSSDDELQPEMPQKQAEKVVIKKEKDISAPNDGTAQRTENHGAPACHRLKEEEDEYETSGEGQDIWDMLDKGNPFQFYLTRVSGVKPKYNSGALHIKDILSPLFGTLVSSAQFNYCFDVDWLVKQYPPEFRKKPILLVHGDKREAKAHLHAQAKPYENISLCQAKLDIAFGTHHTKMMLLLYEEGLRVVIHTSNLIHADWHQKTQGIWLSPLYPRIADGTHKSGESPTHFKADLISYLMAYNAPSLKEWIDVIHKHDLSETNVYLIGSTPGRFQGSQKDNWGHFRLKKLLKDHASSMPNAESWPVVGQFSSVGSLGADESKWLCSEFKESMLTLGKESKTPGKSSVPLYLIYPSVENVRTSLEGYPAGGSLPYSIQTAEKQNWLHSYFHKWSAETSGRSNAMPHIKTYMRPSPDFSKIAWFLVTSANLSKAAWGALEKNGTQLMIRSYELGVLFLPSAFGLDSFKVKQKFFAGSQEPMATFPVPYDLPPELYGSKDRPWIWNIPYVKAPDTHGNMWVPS
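Compounds were preincubated with Tdp1 (1 nM final) for 15 min at room temperature before substrate (15 nM final) started a 5 min reaction; beads (10 ug/ml final) were then added for 10 min before AlphaScreen detection.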
TDP1 cell CPT: growth inhibition of DT40 Tdp1-/-;hTDP1 cells with camptothecin (screen for TDP1 inhibitors). chicken DT40 Tdp1-/-;hTDP1 cells + 20 nM CPT, ATP luminescence, 48 h. Potency, µM (doses to about 46.2 µM), for inactives: at the top dose activity change, negative = growth inhibition, hits mostly inhibitors. actives 12% (n = 420,000). AID 686979; also: % is scaled to controls: 0 for no effect and ±100 for the full control effect; nearly all actives have a fitted effect of over 55% in size
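Cell growth measured by CellTiter-Glo luminescence after a minimum 48 h, 37 C compound exposure with 20 nM CPT in Tdp1-knockout DT40 cells stably expressing hTDP1, seeded 400/well; qHTS titration format.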
* marks the source's active call; other numbers are inactive results; ? = inconclusive; / = no result shown; [ ] = remark or other dose. The list is not random: actives were taken first. Their share in the collection is about 17%. Unless noted, calls follow the shape of the dose curve; as a rule, active = well fitted curve in the direction sought with a large enough effect; inconclusive = small, poorly fitted or top-dose-only effect, or another doubt; inactive = no such curve, though single readings can be large; an effect the other way counts as inactive or inconclusive. Potency is read from the fitted curve at half-maximal effect.

SMILES	ClpP mod	DT40 TDP1 no CPT	TDP1 block	TDP1 cell CPT
COc1ccc2c(c1)OCC(Cc1ccc(OC)c(OC)c1)C2O (stereo not given)	/	?	4%	0%
O=C1c2ccccc2C(=O)N1c1ncccc1O	/	/	0%	/
CC(C)NC[C@H]1CCc2cc(CO)c([N+](=O)[O-])cc2N1	/	/	13%[21 µM]	/
COc1ccc(CCNC(=O)CN(Cc2ccc(Cl)cc2)S(C)(=O)=O)cc1OC	-2%	11%	/	-14%
O=C(OCCN1C(=O)c2cccc3c(N4CCOCC4)ccc(c23)C1=O)c1ccc(Cl)cc1Cl	-1%	4.1µM*	/	3.7µM*
CC1Cc2cc(S(=O)(=O)N3CCCCC3C)ccc2N1C(=O)C1CCC1 (stereo not given)	-1%	?	0%	?
COc1ccc(-c2nc3sc(CCNC(=O)c4ccc(C(C)(C)C)cc4)c(C)n3n2)cc1	-1%	8.2µM*	3%	?
COc1ccccc1CNC(=O)Cc1csc2nc(-c3ccc(Cl)cc3)cn12	0%	?	-2%	?
Cc1ccc[n+](C(C)C(=O)c2ccc(-c3ccccc3)cc2)c1 (stereo not given)	-28%	5.2µM*	0%	4.1µM*
COc1ccc(/C=N/NC(=O)c2[nH]c3ccc(Br)cc3c2-c2ccccc2)c(C(=O)O)c1OC	/	-12%	1%	-5%
CCOC(=O)N1CCN(C(=O)C2CCC(=O)N(Cc3cccc(C(F)(F)F)c3)C2)CC1 (stereo not given)	-1%	5%	3%	-1%
COc1cccc(N2CCN(C(=O)c3ccc(CS(=O)Cc4ccccc4Cl)o3)CC2)c1 (stereo not given)	-2%	?	5%	?
COC(=O)[C@]1(C)N[C@H](CN(C)C(=O)Nc2ccc(OC)cc2)[C@@H]2C(=O)N(Cc3ccccc3)C(=O)[C@@H]21	1%	-4%	2%	6%
CCN1C(=O)[C@@H]2[C@@H](c3ccc(-c4ccccc4)cc3)N3CCC[C@@]3(C(=O)OC)[C@@H]2C1=O	-1%	?	2%	21µM*
CC(=O)c1ccccc1NC(=O)COC(=O)c1c(C)nn(-c2ccccc2)c1C	-1%	15µM*	-2%	?
CC1(C)N=C(SCC(=O)Nc2ccccc2)C(c2ccc(Cl)cc2)=N1	0%	15µM*	2%	23µM*
COc1ccc(NC(=O)CN2C(=O)COc3ccc(S(=O)(=O)Nc4ccccc4)cc32)cc1	-1%	-15%	0%	-26%
COc1ccc(OC)c(-c2cc(C(=O)Nc3c(C)nn(Cc4ccccc4C)c3C)no2)c1	?	10µM*	4%	10µM*
Cc1ccc(C(NC(=O)N2CCCCC2)=C(Cl)Cl)cc1F	1%	-34%	3%	13µM*
C=C(C)CN1CCN(S(=O)(=O)c2ccc(C)c(N(C)S(=O)(=O)c3ccc(C)cc3)c2C)CC1	2%	10µM*	1%	23µM*
O=C1/C(=C/c2cccnc2)SC(=S)N1N1CCOCC1	-1%	-27%	/	?
C[C@H]1CN([C@@H](C)CO)S(=O)(=O)c2ccc(Br)cc2O[C@H]1CN(C)C(=O)C1CCC1	-4%	?	/	?
Cc1nc2oc3c(NCc4ccccc4)ncnc3c2c2c1COC(C)(C)C2	26%	18µM*	4%	?
COc1ccc(OC)c(CNn2c(-c3ccccc3F)nc3ccccc3c2=O)c1	/	18µM*	-1%	?
Cn1c(=O)c2[nH]c(CCCCCCCCc3nc4ccccc4[nH]3)nc2n(C)c1=O	2%	5.2µM*	/	7.3µM*
SMILES	ClpP mod	DT40 TDP1 no CPT	TDP1 block	TDP1 cell CPT
Cc1ccc(NC(=O)c2cnc(N3CCN(c4ccccn4)CC3)c3ccccc23)c(Br)c1	/	13µM*	4%	15µM*
CC(=O)c1cccc(NC(=O)/C=C/c2ccc([N+](=O)[O-])s2)c1	/	1.5µM*	5%	1.3µM*
CC(NC(=O)Nc1ccc(Cl)cc1)c1ccccc1 (stereo not given)	1%	26µM*	/	?
Cc1ccsc1C(=O)OCC(=O)N1CC(C)CC(C)C1 (stereo not given)	1%	-6%	0%	-4%
Cc1c(C2=CCN(S(=O)(=O)c3ccc(Br)cc3)CC2)c2ccccc2n1C	-9%	?	3%	?
COc1ccc(N2CCN(C(=O)c3cc(=O)c4cc(C)c(C)cc4o3)CC2)cc1	/	?	/	3%
Cc1ccc(CSc2ccc(-c3ccc4c(c3)OCO4)nn2)cc1	28µM*	-17%	0%	-11%
Cc1ccc(NC(=O)CN(C)S(=O)(=O)c2cccc3cccnc23)cc1	1%	?	1%	-3%
O=C(CN1CCN(S(=O)(=O)c2ccccc2)CC1)Nc1ccc2c(c1)CCC2	0%	15µM*	-7%	?
CCOc1ccc2c(=O)c(Oc3ccccc3)c(C)oc2c1	-5%	21µM*	3%	?
CC(C)Oc1cc(F)ccc1-c1cc(C(=O)NCc2cccnc2)[nH]n1	-2%	?	/	7%
COc1cccc(N2CCN(C(=O)c3ccc(CS(=O)c4cccc(Cl)c4)o3)CC2)c1 (stereo not given)	-2%	0.52µM*	5%	0.52µM*
CCCCc1c(-c2ccccc2OC)ncn1Cc1cccc(-c2ccccc2)c1	-29%	6.5µM*	/	12µM*
Cc1nc(Cl)c2c(n1)N(CC(N)=O)C(=O)CO2	0%	-2%	3%	-3%
Cc1ccc(-n2c(=O)c3c4c(sc3n(CC(=O)c3ccc(Cl)cc3)c2=O)CCC4)cc1C	0%	-13%	-3%	-6%
COc1ccc(NS(=O)(=O)c2ccc(NC(=S)NC(=O)/C=C/c3ccccc3)cc2)nn1	1%	16µM*	5%	12µM*
CC(C)c1ccc(CN(Cc2ccco2)c2cnc(S(C)(=O)=O)nc2C(=O)Nc2ccc(F)cc2)cc1	-5%	21µM*	6%	?
Cc1nn(C)c(C(=O)N/N=C/c2cc3c(cc2Br)OCO3)c1Br	-7%	18µM*	5%	?
CCN(CC(=O)Nc1c(F)cccc1F)C(=O)/C=C/c1ccc(Br)s1	-11%	-26%	-3%	?
COCCn1c(SCC(=O)Nc2ccccc2)nc2c(oc3ccccc32)c1=O	-2%	?	-10%	-28%
COc1cc(OC)c(OC)cc1CCC(C)NCCC(c1ccccc1)c1ccccc1 (stereo not given)	0%	5.8µM*	/	6.5µM*
COC(=O)c1ccc(C(NC(=O)c2cccnc2)NC(=O)c2cccnc2)cc1	/	3%	-5%	9%
